Compound activity (PubChem BioAssay)
A selection: hits, their analogues and other compounds. The true share with any hit is near 19%.
TDP1 cell noCPT – qHTS for Inhibitors of human tyrosyl-DNA phosphodiesterase 1 (TDP1): qHTS in cells in absence of CPT; Potency, µM (series often up to 46.2 µM), for the others: at the top dose activity change, negative = growth inhibition, actives largely listed as inhibitors; DT40 Tdp1-/- hTDP1 cells, no CPT, ATP luminescence, 48 h; 420,000 tested, 15% active; note: potency is the fitted concentration of half-maximal effect; nearly all actives have a fitted effect of over 55% in size
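A cellular qHTS used chicken DT40 cells lacking endogenous Tdp1 but carrying stably transfected human TDP1. Compounds were applied without camptothecin, and cell growth kinetics were judged by ATP-dependent luminescence after ≥48 hr.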
TDP1 cell CPT – growth inhibition of DT40 Tdp1-/-;hTDP1 cells with camptothecin (screen for TDP1 inhibitors); chicken DT40 Tdp1-/-;hTDP1 cells + 20 nM CPT, ATP luminescence, 48 h; Potency, µM (titrated, usually from 46.2 µM), without a hit: at the top dose activity change, negative = growth inhibition, usual class: inhibitors; 420,000 tested, 12% active; AID 686979; note: potency is the fitted concentration of half-maximal effect; nearly all actives have a fitted effect of over 55% in size
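Cell growth measured by CellTiter-Glo luminescence after a minimum 48 h, 37 C compound exposure with 20 nM CPT in Tdp1-knockout DT40 cells stably expressing hTDP1, seeded 400/well; qHTS titration format.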
HT1080NT lethal – kills 2HG-producing HT-1080-NT fibrosarcoma cells; AID 686970; 360,000 tested, 1.6% active; HT-1080-NT fibrosarcoma viability, CellTiter-Glo ATP luminescence, 48 h; Potency, µM (doses to about 46.1 µM), inactives show at the top dose activity, negative = less viability, usual class: cytotoxic;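 note: NT is the 2HG producing partner of a matched IDH1 knockdown line; potency is the fitted concentration of half-maximal effect; 0% = DMSO-treated cells and -100% = media-only wells without cells; nearly all actives have a fitted effect of over 55% in size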
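HT-1080-NT fibrosarcoma cells (2HG-overproducing), 750 cells/well in RPMI with 5% FBS, dosed after 2 h and incubated 48 h at 37C. CellTiter-Glo luminescence normalized to DMSO and no-cell wells; concentration-response curves fitted and classed.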
ELG1 repair inh – blocks ELG1-dependent DNA repair in HEK293T cells. HEK293T ELG1-luciferase reporter, luminescence, 16 h; DNA damage induced by 5-fluorouridine. Potency, µM (highest dose often 46.1 µM), inactives show top-dose activity change, negative = inhibition, most hits filed as inhibitors. 330,000 tested, 2.3% active. AID 504467; note: potency is the fitted concentration of half-maximal effect; nearly all actives have a fitted effect of over 55% in size
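Reporter activity after DNA damage by 5-fluorouridine is monitored. Compound-treated cells incubate 16 hr at 37 °C, then ONE-Glo is added for 30 min before luminescence reading.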
HT1080 IDH1KD tx – kills HT-1080 cells with IDH1 knockdown; HT-1080 IDH1 knockdown viability, ATP luminescence, 48 h; Potency, µM (top dose mostly 46.1 µM), without a hit: at the highest dose activity, negative = toxicity, most hits filed as cytotoxic; AID 686971; 360,000 tested, 2% active;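 note: potency is the fitted concentration of half-maximal effect; 0% = DMSO wells and -100% = cell-free medium wells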
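% activity derives from luminescence (CellTiter-Glo), normalised to DMSO and no-cell wells. HT-1080-IDH1KD cells, 750/well, had 48 h compound exposure at 37 °C.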
IL1B secr inh – inhibitors of inflammasome signaling (IL-1 beta secretion); 360,000 tested, 4.7% active; activity change, % at 57.5 µM; AID 743279; THP-1 LPS/ATP IL-1B secretion, AlphaLISA, 16 h; active compounds read low; in the data active = activity change below about -50%; inconclusive = mostly about -30% to -49%
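Secreted IL-1B measured by AlphaLISA bead assay after 16 h compound exposure of THP-1 cells; compounds (final up to 57.5 uM) added 1 h before LPS (250 ng/mL) and ATP (1.25 mM) stimulation; lower signal means less secretion.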
The depositor's hits bear a star; i = inactive; ? = inconclusive; . = not tested or not shown; [ ] = another dose, or the depositor's remark. Unless noted, calls come from the whole dose curve; as a rule, active = well fitted curve in the direction sought with a large enough effect; inconclusive = small, poorly fitted or top-dose-only effect, or another doubt; inactive = no such curve, though single readings can be large; an effect the other way counts as inactive or inconclusive. Unless noted, % is set by controls: 0 for no effect and ±100 for the full control effect.

SMILES	TDP1 cell noCPT	TDP1 cell CPT	HT1080NT lethal	ELG1 repair inh	HT1080 IDH1KD tx	IL1B secr inh
O=C1OC2(CCCCC2)OC(=O)C1=CNc1ccc2c(c1)OCO2	-14.5%	-22.9%	-13.9%	?	11.1%	7.0
O=C(/C=C/c1cccc(Cl)c1)NCCCN1CCOCC1	14.6%	-3.7%	9.1%	-6.8%	5.2%	-7.8
CC(=O)c1sc(NCc2ccc(C)cc2)nc1C	-15.6%	-14.6%	0.0%	?	-3.9%	19.9
O=C(O)c1cc(O)ccc1N=Nc1ccccc1	16.4µM*	?	-11.5%	-25.2%	-5.8%	?
CCOC(=O)C(=CNc1ccc(OC)cc1[N+](=O)[O-])C(=O)OCC	11.6µM*	16.4µM*	6.2%	?	6.6%	-9.8
COc1ccccc1N(Cc1ccccc1)S(=O)(=O)c1cccc(C(=O)N2CCCCC2)c1	18.4µM*	?	?	-26.1%	?	-57.9*
COc1cc(/C=N/N=C2/SCC(=O)N2c2ccc(O)cc2)ccc1O	20.6µM*	9.2µM*	-5.3%	-14.0%	-1.2%	34.9
CC(=O)NC(c1cccc(F)c1)c1nc(-c2cc(F)cc(Cl)c2)cs1 (stereo not given)	-30.0%	-24.6%	-18.3%	.	-15.2%	-18.1
O=C(NCCN1CCCC1)c1ccc2c(=O)n(CCc3ccccc3)c(=O)[nH]c2c1	29.1µM*	18.4µM*	-0.3%	?	-28.6%	50.8
c1ccc(COc2cccc(-c3cc4nc(NCCCn5ccnc5)ccn4n3)c2)cc1	14.6µM*	?	16.4µM*	.	23.1µM*	-1.1
Cc1cc(C)nc(NC(=O)c2c(F)c(F)c(F)c(C(=O)Nc3cc(C)cc(C)n3)c2F)c1	16.4µM*	?	-19.3%	.	-20.8%	-69.1*
Cc1ccc(NCc2cccc(B(O)O)c2)cc1	-25.6%	-26.9%	-2.0%	.	-15.6%	-94.8*
Cc1ccc(C(=O)NCC(=O)OCc2nnc(-c3ccc([N+](=O)[O-])cc3)o2)s1	-29.3%	?	-1.7%	2.7%	0.2%	0.0
CN(C)c1ccc(-c2nc3ccccn3c2Nc2ccc3c(c2)OCCO3)cc1	?	20.6µM*	.	.	.	.
Oc1ccc2ccccc2c1CNc1ccc(Br)cc1	?	16.4µM*	?	10.2%	-26.4%	-9.0
CCOc1ccc(/C=C/c2nc(C#N)c(N3CCN(c4ccc(OC)cc4)CC3)o2)cc1	-24.5%	0.5%	.	.	.	.
Cc1ccc(S(=O)(=O)NCC(=O)NCC(=O)N(C)Cc2ccc3ccccc3c2)cc1C	-70.1%	?	?	?	-13.8%	-52.0*
O=[N+]([O-])c1ccc(CN2CC(N3CCN(CC4CC4)CC3)CS2(=O)=O)cc1 (stereo not given)	-24.7%	-24.1%	-1.0%	.	8.2%	16.7
CS(=O)(=O)Nc1ccccc1-c1ccc2nccn2c1	-12.8%	-11.6%	4.2%	.	9.6%	24.1
COC(=O)Cn1cnc2c(Cl)nc(F)nc21	16.4µM*	13µM*	-14.5%	-3.5%	-20.0%	-89.6*
Cc1ccc(N=Cc2cc3c(cc2O)OC(N)=C(C#N)C3c2ccccc2)cc1 (stereo not given)	16.4µM*	?	?	-3.3%	?	?
CC1CCN(CCCNC(=O)C2CC(=O)N(CCc3ccccc3)C2)CC1 (stereo not given)	18.4%	4.0%	19.1%	12.3%	9.2%	15.6
Cc1nc2ccc(NC(=S)N3CCN(c4ccccn4)CC3)cc2nc1C	-23.3%	-17.3%	0.4%	?	-3.3%	-7.7
O=C(CCN1CCCCC1)c1cccc(Cl)c1	?	20.6µM*	-1.6%	.	-6.0%	0.6
COc1cc(Cl)c(NC2=CC(=O)C(=O)c3ccccc32)c(OC)c1	?	11.6µM*	9.2µM*	-10.0%	8.2µM*	?
SMILES	TDP1 cell noCPT	TDP1 cell CPT	HT1080NT lethal	ELG1 repair inh	HT1080 IDH1KD tx	IL1B secr inh
COCCn1c(=O)c(-c2ccc(OC)cc2)nc2cnc(Nc3ccccc3)nc21	15.3%	20.7%	.	.	.	.
CCN(CC)S(=O)(=O)c1ccc(NC(=O)c2ccc(OCC3CCCO3)cc2)cc1 (stereo not given)	14.6µM*	23.1µM*	-18.2%	?	?	?
Fc1ccc(-n2nnc(-c3ccccc3)n2)cc1	19.7%	-5.2%	-0.7%	-6.0%	8.1%	11.8
CCCCc1nc(SCC(=O)N2CCCCC2)c2c(=O)n(C)c(=O)n(C)c2n1	?	?	15.3%	?	-0.3%	4.0
CC(C)(O)C#Cc1ccc(C(=O)Nc2ccc3c(c2)OCO3)s1	-14.7%	?	?	?	7.31µM*	-52.5*
COc1ccccc1Cn1c(=S)[nH]c2ccc(F)cc2c1=O	-17.2%	-13.0%	-0.1%	19.6%	3.6%	-73.2*
COc1ccccc1N1CCN(CC(=O)c2c[nH]c3ccccc23)CC1	10.3µM*	?	-15.7%	-5.9%	-25.6%	20.0
C#CCOCCOCCOCCNc1nc(N2CCN(C(=O)[C@H](CC(N)=O)n3cc(C(N)[C@H](C)CC)nn3)CC2)nc(N2CCN(C(=O)[C@H](CC(N)=O)n3cc(C(N)[C@@H](C)CC)nn3)CC2)n1 (stereo not given in full)	-24.3%	1.5%	14.6%	16.4%	14.8%	18.3
N#Cc1ccc(C23CC4(C2)[C@H](CN(Cc2ccc(-c5ccccc5)cc2)[C@@H]4c2ccccc2)C3c2ccc(C(F)(F)F)cc2)cc1 (stereo not given in full)	?	16.4µM*	2.0%	-1.0%	5.6%	0.5
CCOC(=O)N1CCC(NC(=O)CS(=O)(=O)Cc2nc(-c3cccc(OC)c3)oc2C)CC1	-8.5%	-16.6%	5.7%	?	-8.0%	18.7
C[C@@H]1CCCCO[C@H](CN(C)C(=O)Nc2ccc(F)cc2)[C@@H](C)CN([C@H](C)CO)C(=O)c2cc(N(C)C)ccc2O1	?	?	1.4%	.	2.5%	-9.4
CCn1c(C)c(CS(=O)(=O)c2ccccc2)[nH]c1=O	2.91µM*	4.11µM*	?	5.0%	?	-6.0
Cc1cc(C(=O)N2CCCC(N3CCN(c4cccc(C(F)(F)F)c4)CC3)C2)nn1C (stereo not given)	?	?	-2.8%	-16.9%	0.1%	20.3
COC(=O)c1ccc(-c2cc3onc(-c4ccccc4)c3c(=O)n2C)cc1	?	23.1µM*	15.5%	?	11.3%	9.5
